The supplement of paper PMC12819154, “High-throughput peptide-centric local stability assay extends protein–ligand identification to membrane proteins, tissues and bacteria” (Nature Structural & Molecular Biology, 2025)

compound: CN[C@@H]1C[C@H]2O[C@@](C)([C@@H]1OC)n1c3ccccc3c3c4c(c5c6ccccc6n2c5c31)C(=O)NC4 [staurosporine]; assay: log2 fold change of tryptic peptide abundance, ligand vs vehicle (limited proteolysis) (log2 ratio); higher = more trypsin-susceptible (destabilized); settings: ligand concentration: 20 uM; sample: K562 cleared lysate; digestion: 4 min, 22 C (HT-PELSA RT4min, Orbitrap Astral)

UniProt Q13470, sequence (Q13470 whole entry): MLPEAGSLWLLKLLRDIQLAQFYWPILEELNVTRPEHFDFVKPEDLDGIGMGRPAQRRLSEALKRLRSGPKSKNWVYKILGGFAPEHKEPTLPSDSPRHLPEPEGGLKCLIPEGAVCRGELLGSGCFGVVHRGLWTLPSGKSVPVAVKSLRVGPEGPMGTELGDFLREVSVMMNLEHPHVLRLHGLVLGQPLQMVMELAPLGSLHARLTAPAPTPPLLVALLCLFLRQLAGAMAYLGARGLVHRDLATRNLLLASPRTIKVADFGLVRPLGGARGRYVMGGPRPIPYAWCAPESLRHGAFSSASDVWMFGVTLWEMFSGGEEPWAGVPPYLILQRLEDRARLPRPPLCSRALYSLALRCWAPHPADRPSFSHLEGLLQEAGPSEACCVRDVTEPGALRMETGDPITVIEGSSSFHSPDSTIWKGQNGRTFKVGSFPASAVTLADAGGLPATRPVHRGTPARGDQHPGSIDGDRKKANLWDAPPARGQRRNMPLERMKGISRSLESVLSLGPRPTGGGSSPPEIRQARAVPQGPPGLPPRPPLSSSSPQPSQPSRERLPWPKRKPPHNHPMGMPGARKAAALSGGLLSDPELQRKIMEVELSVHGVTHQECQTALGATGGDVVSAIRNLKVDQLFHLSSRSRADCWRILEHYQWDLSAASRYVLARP
UniProt O75385, sequence (O75385 whole entry): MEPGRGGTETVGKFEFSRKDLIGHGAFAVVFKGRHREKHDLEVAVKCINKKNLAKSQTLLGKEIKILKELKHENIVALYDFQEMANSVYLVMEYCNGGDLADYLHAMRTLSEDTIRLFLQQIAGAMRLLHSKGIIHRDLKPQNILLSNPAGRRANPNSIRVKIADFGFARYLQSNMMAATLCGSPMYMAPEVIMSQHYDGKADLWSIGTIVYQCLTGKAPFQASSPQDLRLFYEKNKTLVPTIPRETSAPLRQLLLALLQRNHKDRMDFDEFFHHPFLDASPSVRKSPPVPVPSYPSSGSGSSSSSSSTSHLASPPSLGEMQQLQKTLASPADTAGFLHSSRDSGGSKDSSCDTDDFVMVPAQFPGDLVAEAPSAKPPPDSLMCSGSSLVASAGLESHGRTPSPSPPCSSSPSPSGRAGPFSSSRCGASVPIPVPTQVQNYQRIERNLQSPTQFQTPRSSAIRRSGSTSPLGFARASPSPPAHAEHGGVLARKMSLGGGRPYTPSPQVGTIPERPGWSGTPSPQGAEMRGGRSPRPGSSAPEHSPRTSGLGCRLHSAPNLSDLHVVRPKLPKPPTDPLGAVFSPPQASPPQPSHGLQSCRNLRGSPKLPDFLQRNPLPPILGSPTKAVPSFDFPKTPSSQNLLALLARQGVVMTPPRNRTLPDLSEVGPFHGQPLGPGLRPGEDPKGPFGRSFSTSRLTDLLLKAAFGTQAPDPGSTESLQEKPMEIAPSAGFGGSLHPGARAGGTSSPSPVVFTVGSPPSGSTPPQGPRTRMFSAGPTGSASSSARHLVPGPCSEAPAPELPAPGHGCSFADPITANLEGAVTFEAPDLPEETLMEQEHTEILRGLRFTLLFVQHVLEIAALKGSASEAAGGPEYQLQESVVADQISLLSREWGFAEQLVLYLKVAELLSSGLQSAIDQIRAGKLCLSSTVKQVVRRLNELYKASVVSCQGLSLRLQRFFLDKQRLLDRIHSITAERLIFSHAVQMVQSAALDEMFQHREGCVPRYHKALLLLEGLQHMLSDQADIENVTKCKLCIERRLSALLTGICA
UniProt Q6A1A2, sequence (Q6A1A2 whole entry): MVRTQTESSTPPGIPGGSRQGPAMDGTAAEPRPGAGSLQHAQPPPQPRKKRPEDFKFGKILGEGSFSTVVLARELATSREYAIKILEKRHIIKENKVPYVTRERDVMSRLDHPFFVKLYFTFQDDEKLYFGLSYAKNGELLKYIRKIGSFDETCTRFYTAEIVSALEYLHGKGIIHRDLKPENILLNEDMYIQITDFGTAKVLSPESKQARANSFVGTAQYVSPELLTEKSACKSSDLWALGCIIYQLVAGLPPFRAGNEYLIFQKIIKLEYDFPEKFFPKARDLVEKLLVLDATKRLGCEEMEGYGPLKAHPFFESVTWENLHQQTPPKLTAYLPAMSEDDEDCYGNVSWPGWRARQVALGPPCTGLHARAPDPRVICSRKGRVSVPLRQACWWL
UniProt P0DMV8, sequence (P0DMV8 whole entry, looked up): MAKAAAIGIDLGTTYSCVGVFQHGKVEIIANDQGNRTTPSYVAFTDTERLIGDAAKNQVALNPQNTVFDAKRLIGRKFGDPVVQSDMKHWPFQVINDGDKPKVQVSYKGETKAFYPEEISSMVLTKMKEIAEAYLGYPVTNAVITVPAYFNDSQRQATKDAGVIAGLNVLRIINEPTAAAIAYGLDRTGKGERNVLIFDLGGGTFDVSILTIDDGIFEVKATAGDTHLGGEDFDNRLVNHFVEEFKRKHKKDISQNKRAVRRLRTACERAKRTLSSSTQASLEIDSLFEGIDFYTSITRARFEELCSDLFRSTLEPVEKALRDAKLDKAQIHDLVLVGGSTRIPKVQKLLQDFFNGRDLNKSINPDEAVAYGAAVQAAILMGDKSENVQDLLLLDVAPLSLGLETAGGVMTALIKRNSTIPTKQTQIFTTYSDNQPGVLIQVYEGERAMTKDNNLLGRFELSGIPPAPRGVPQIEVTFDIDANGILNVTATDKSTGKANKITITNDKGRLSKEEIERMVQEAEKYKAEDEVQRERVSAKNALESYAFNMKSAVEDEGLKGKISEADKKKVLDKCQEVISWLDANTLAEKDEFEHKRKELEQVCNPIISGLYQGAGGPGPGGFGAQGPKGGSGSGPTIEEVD
UniProt Q02750, sequence (Q02750 whole entry): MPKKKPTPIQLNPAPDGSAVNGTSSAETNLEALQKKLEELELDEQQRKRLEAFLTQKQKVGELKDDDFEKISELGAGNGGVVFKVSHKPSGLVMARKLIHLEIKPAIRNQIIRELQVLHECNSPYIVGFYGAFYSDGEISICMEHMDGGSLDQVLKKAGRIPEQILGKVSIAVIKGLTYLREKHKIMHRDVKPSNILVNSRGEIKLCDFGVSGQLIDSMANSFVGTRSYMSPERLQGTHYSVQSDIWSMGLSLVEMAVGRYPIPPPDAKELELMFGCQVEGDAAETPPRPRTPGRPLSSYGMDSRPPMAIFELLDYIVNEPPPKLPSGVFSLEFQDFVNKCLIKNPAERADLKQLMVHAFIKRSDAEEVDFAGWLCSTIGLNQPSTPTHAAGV
UniProt Q9UBS0, sequence (Q9UBS0 whole entry): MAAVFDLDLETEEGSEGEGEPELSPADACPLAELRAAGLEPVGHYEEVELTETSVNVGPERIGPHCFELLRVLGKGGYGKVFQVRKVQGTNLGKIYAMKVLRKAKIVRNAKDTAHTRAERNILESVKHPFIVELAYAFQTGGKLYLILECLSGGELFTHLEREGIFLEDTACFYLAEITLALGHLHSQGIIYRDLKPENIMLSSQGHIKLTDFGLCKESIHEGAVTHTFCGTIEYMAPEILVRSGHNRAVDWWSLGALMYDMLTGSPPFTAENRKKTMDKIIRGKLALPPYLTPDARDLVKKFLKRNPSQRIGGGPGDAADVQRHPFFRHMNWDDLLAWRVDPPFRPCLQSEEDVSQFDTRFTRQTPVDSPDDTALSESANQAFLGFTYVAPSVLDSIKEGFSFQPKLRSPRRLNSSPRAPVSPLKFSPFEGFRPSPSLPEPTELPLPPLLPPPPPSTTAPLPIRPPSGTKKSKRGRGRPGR
UniProt O14929, sequence (O14929 whole entry, looked up): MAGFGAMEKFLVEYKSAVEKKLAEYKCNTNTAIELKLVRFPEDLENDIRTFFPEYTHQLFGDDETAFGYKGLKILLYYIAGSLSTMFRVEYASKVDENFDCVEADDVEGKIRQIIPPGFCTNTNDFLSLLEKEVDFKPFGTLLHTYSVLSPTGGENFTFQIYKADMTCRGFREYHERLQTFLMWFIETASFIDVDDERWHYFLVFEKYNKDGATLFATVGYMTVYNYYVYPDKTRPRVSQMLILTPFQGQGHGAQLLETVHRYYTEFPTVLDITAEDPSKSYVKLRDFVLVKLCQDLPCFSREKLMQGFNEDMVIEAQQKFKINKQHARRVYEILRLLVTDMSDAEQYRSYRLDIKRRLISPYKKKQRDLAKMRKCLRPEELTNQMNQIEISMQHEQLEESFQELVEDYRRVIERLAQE
UniProt O75494, sequence (O75494 whole entry): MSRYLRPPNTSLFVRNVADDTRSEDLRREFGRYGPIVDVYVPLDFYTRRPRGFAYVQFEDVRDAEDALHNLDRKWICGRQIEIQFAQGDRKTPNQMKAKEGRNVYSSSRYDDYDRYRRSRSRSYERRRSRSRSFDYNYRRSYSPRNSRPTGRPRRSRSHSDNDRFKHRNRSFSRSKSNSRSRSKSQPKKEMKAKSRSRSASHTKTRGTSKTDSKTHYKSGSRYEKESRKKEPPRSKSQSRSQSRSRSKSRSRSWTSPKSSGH
UniProt P38919, sequence (P38919 whole entry): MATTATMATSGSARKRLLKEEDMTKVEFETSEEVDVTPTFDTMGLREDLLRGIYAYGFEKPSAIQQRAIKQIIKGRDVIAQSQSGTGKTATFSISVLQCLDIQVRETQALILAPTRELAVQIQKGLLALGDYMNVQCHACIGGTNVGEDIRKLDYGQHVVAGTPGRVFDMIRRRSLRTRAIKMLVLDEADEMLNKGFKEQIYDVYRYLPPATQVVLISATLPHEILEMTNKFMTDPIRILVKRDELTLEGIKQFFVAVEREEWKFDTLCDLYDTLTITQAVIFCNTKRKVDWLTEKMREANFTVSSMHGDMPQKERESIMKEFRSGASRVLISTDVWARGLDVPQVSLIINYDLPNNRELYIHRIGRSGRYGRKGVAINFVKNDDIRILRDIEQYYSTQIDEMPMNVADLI
UniProt Q9BTE7, sequence (Q9BTE7 whole entry): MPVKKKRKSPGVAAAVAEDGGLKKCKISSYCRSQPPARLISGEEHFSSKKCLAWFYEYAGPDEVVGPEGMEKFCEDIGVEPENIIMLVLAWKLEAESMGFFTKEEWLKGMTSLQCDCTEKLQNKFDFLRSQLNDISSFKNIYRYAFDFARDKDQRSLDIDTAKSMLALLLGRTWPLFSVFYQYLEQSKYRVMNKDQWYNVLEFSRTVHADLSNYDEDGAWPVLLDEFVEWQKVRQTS

Target | log2 fold change
UniProt Q15208 (peptide sequence: VMEEEGLKDEEKR, peptide start residue: 51) | 0.382
UniProt P0DMV8 (peptide sequence: LLQDFFNGR, peptide start residue: 349) | 0.293
ULK1 (peptide sequence: LFLQQIAGAMR, peptide start residue: 117) (UniProt O75385) | -1.62
HAT1 (peptide sequence: CNTNTAIELK, peptide start residue: 27) (UniProt O14929) | 0.602
IRAK4 (peptide sequence: MGEGGFGVVYK, peptide start residue: 192) (UniProt Q9NWZ3) | -2.25
UniProt Q8TBX8 (peptide sequence: HGAGAEISTVHPEQYAK, peptide start residue: 394) | -1.92
UniProt Q9UBS0 (peptide sequence: HPFIVELAYAFQTGGK, peptide start residue: 128) | -0.89
CLIC1 (peptide sequence: IGNCPFSQR, peptide start residue: 21) (UniProt O00299) | 0.243
UniProt Q9NSY1 (peptide sequence: DGVNVVEEEIKK, peptide start residue: 212) | -4.3
PRKD2 (peptide sequence: LSSTSLASGHSVR, peptide start residue: 196) (UniProt Q9BZL6) | 1.18
UniProt Q6A1A2 (peptide sequence: AHPFFESVTWENLHQQTPPK, peptide start residue: 338) | -1.74
PRDX1 (peptide sequence: KQGGLGPMNIPLVSDPKR, peptide start residue: 93) (UniProt Q06830) | 0.253
DCUN1D5 (peptide sequence: SMLALLLGR, peptide start residue: 164) (UniProt Q9BTE7) | 1.45
GSTP1 (peptide sequence: MPPYTVVYFPVRGR, peptide start residue: 1) (UniProt P09211) | 0.55
SCRN3 (peptide sequence: IMLDNMR, peptide start residue: 369) (UniProt Q0VDG4) | 0.327
UniProt Q02750 (peptide sequence: SYMSPER, peptide start residue: 228) | 3.08
PARK7 (peptide sequence: VTVAGLAGKDPVQCSR, peptide start residue: 33) (UniProt Q99497) | 0.199
EIF4A3 (peptide sequence: ETQALILAPTR, peptide start residue: 106) (UniProt P38919) | 0.375
TNK1 (peptide sequence: VADFGLVRPLGGAR, peptide start residue: 261) (UniProt Q13470) | -3.64

Target | log2 fold change
TBK1 (peptide sequence: VIGEDGQSVYK, peptide start residue: 144) (UniProt Q9UHD2) | -1.75
UniProt Q9P289 (peptide sequence: NNPPTLVGDFTK, peptide start residue: 234) | -1.31
UniProt Q9Y2K2 (peptide sequence: IGYYEIDR, peptide start residue: 63) | -3.15
PRDX6 (peptide sequence: NFDEILR, peptide start residue: 156) (UniProt P30041) | 0.443
AP2B1 (peptide sequence: VIAAMTVGK, peptide start residue: 37) (UniProt P63010) | 0.277
PRPF4B (peptide sequence: QHLCLVFEPLSMNLR, peptide start residue: 761) (UniProt Q13523) | -0.779
UniProt P60842 (peptide sequence: ATQALVLAPTR, peptide start residue: 100) | 0.334
UniProt O75494 (peptide sequence: SFDYNYR, peptide start residue: 133) | 0.608
MELK (peptide sequence: DLKPENLLFDEYHK, peptide start residue: 132) (UniProt Q14680) | -1.98
UniProt Q13188 (peptide sequence: AIFMIPTNPPPTFR, peptide start residue: 232) | -3.02
UniProt P45985 (peptide sequence: DIKPSNILLDR, peptide start residue: 229) | 0.534
UniProt Q13131 (peptide sequence: VGKHELTGHK, peptide start residue: 43) | -5
PRDM15 (peptide sequence: VKREDLEAGGENLVR, peptide start residue: 882) (UniProt P57071) | -1.86
UniProt P49674 (peptide sequence: FDDKPDYSYLR, peptide start residue: 260) | -0.398
UTP11 (peptide sequence: SELHLLDFQGK, peptide start residue: 121) (UniProt Q9Y3A2) | -1.12
UniProt Q9BVG4 (peptide sequence: LISSVDPQFLK, peptide start residue: 53) | -0.658
USP8 (peptide sequence: SYSSPDITQAIQEEEKR, peptide start residue: 716) (UniProt P40818) | 1.8
PDS5A (peptide sequence: SHDPEEAIRHDVIVTIITAAK, peptide start residue: 369) (UniProt Q29RF7) | 0.622
